Laboratory results reported in PubChem BioAssay AID602139 (NMMLSC, 2011).
Several values for one entry are separate records, joined by “and”; a condition that tells them apart may be missing. Equal entries are not always repeated. Some of the results follow. Unmarked numbers belong to inactive results. Activity calls are given as the source filed them. No stated cut-off is given here; in the data, active means inhibition above about 32%; inactive means the rest.

Tested on: Botulinum neurotoxin type A light chain protease (Clostridium botulinum A str. ATCC 3502)
Assay: BoNT/A light chain protease inhibitors, confirmation, biochemical, flow cytometry, cherry pick 1 (AID 602139)
Details: multiplex microsphere protease assay, at 10 µM, stronger effect = higher value

Row | SMILES | inhibition
1 | O=C(CN1CCCCCC1)Nc1c(Cl)cc(Cl)cc1Cl | 0%
2 | CCOCC(=O)NCc1ccc2c(c1)cc(C)n2C | 1.8%
3 | Clc1ccc(-c2ncc3ccccn23)c(Cl)c1 | 2.4%
4 | CCCN1C2CCCC1CC(NC(=O)c1cccc(OC)c1)C2 (stereo unspecified) | 0.4%
5 | CC(=O)Nc1ccc(Oc2ccc3c(c2)C(=O)NC3=O)cc1 | 0.3%
6 | Cc1onc(-c2ccccc2Cl)c1C(=O)NCCn1ccc2ccccc21 | 2.7%
7 | COCCn1nnnc1C(c1cc2ccc(OC)cc2[nH]c1=O)N1CCc2ccccc2C1 (stereo unspecified) | 1.1%
8 | Brc1ccc2ncnc(NCc3cccnc3)c2c1 | -2.2%
9 | O=S(=O)(NC1CCCCC1N1CCC(O)CC1)c1ccc(Cl)cc1 (stereo unspecified) | -1%
10 | COc1ccc(C2CC(c3cccs3)=NN2c2nc(C)c(C(C)=O)s2)cc1OC (stereo unspecified) | 33.8% (active) and 32.3% (active)
11 | OC(c1ccc(Cl)cc1)C(CN1CCOCC1)c1ccccc1 (stereo unspecified) | 2.5%
12 | Cc1ccccc1NC(=O)c1cc(S(=O)(=O)Nc2cccc(C(=O)O)c2)ccc1Cl | -1.4%
13 | CC(C)Cc1nnc(NC(=O)CCC(=O)Nc2ccc3cn[nH]c3c2)s1 | -0.8%
14 | Cc1ccc2[nH]cc(CCNC(=O)C3CCCCC3)c2c1 | -0.1%
15 | Cc1ccc(-c2nc(-c3cccnc3)sc2CC(=O)Nc2ccc(C)c(Cl)c2)cc1 | 7.8%
16 | Cc1cccc2cc3c(N)c(C(=O)N4CCCc5ccccc54)sc3nc12 | 16.3%
17 | O=C(Nc1nnc(CCc2ccccc2)s1)C1CCCO1 (stereo unspecified) | -0.5%
18 | COCc1cc(=O)[nH]c(SC)n1 | 0.2%
19 | COc1cc2cc(CN(CCN3CCCC3)C(=O)Nc3ccccc3Cl)c(=O)[nH]c2cc1OC | -2.7%
20 | COC(=O)CN(c1nc(C)c(Cl)c(OC)n1)S(=O)(=O)c1ccc(C)cc1 | 1.8%
21 | CCCSc1nc2sc3c(c2c(=O)n1-c1ccc(OC)cc1)CCN(C)C3 | 1.8%
